# Test results: the supplement of paper PMC8728848
# Many of the other results were omitted from the sample, so the strongest signals are more common in it than they were.
# Tests used:
# Assay in all cases: glycan array binding signal (z-score within array); higher = stronger binding
# Details in all cases: glycan notation: IUPAC condensed, linker removed
# [1] = molecular target: Fuc(a1-2)Gal(b1-3)GalNAc(b1-3)Gal(a1-4)Gal(b1-4)Glc
# Method in brief: (§1)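 Glycan array data were curated from 3228 arrays in the Consortium for Functional Glycomics database and kept only where the protein sequence was available. Glycan names were converted to IUPAC-condensed notation, and columns mapping to the same glycan were averaged. The binding signal is a within-array Z-score, averaged across arrays of the same protein sequence at different concentrations or buffers and across linkers. Negative Z-scores can be read as non-binding.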
# [2] = molecular target: Fuc(a1-2)Gal(b1-4)GlcNAc(b1-3)Gal(b1-4)GlcNAc(b1-3)Gal(b1-4)GlcNAc
# Method in brief: as §1
# [3] = molecular target: Fuc(a1-2)[GalNAc(a1-3)]Gal(b1-4)[Fuc(a1-3)]GlcNAc
# Method in brief: as §1
# [4] = molecular target: Fuc(a1-3)[Gal3S(b1-4)]GlcNAc
# Method in brief: as §1
# Fuc(b1-3)GlcNAc = molecular target: Fuc(b1-3)GlcNAc
# Method in brief: as §1
# Gal(a1-3)Gal = molecular target: Gal(a1-3)Gal
# Method in brief: as §1
# Gal(b1-3)Gal = molecular target: Gal(b1-3)Gal
# Method in brief: as §1
# [5] = molecular target: Gal(b1-4)GalNAc(a1-3)[Fuc(a1-2)]Gal(b1-4)GlcNAc
# Method in brief: as §1
# Gal(b1-4)Glc = molecular target: Gal(b1-4)Glc
# Method in brief: as §1
# Gal(b1-4)Glc6S = molecular target: Gal(b1-4)Glc6S
# Method in brief: as §1
# GlcA(b1-3)Gal = molecular target: GlcA(b1-3)Gal
# Method in brief: as §1
# [6] = molecular target: GlcNAc(a1-6)Gal(b1-4)GlcNAc
# Method in brief: as §1
# [7] = molecular target: GlcNAc(b1-4)GlcNAc(b1-4)GlcNAc
# Method in brief: as §1
# [8] = molecular target: GlcNAc(b1-4)[GlcNAc(b1-6)]GalNAc
# Method in brief: as §1
# GlcNAc(b1-6)GalNAc = molecular target: GlcNAc(b1-6)GalNAc
# Method in brief: as §1
# [9] = molecular target: Man(a1-2)Man(a1-3)[Man(a1-3)[Man(a1-6)]Man(a1-6)]Man(b1-4)GlcNAc(b1-4)GlcNAc
# Method in brief: as §1
# Man(a1-3)[Man(a1-6)]Man = molecular target: Man(a1-3)[Man(a1-6)]Man
# Method in brief: as §1
# [10] = molecular target: Man(a1-3)[Man(a1-6)]Man(a1-6)[Man(a1-3)]Man(b1-4)GlcNAc(b1-4)GlcNAc
# Method in brief: as §1
# [11] = molecular target: Man(a1-3)[Man(a1-6)]Man(b1-4)GlcNAc(b1-4)GlcNAc
# Method in brief: as §1
# [12] = molecular target: Neu5Ac(a2-3)Gal(b1-3)[Neu5Ac(a2-3)Gal(b1-4)]GlcNAc
# Method in brief: as §1
# [13] = molecular target: Neu5Ac(a2-3)Gal(b1-4)[Fuc(a1-3)]GlcNAc6S
# Method in brief: as §1
# [14] = molecular target: Fuc(a1-2)Gal(b1-3)GlcNAc(b1-3)Gal(b1-4)Glc
# Method in brief: as §1
# Fuc(a1-2)Gal(b1-4)GlcNAc = molecular target: Fuc(a1-2)Gal(b1-4)GlcNAc
# Method in brief: as §1
# [15] = molecular target: Fuc(a1-2)Gal(b1-4)GlcNAc(b1-6)GalNAc
# Method in brief: as §1
# [16] = molecular target: Fuc(a1-2)Gal(b1-4)[Fuc(a1-3)]GlcNAc(b1-2)Man(a1-3)[Fuc(a1-2)Gal(b1-4)[Fuc(a1-3)]GlcNAc(b1-2)Man(a1-6)]Man(b1-4)GlcNAc(b1-4)GlcNAc
# Method in brief: as §1
# [17] = molecular target: Fuc(a1-2)Gal6S(b1-3)GlcNAc6S
# Method in brief: as §1
# [18] = molecular target: Fuc(a1-2)[GalNAc(a1-3)]Gal(b1-3)GlcNAc
# Method in brief: as §1
# [19] = molecular target: Fuc(a1-2)[GalNAc(a1-3)]Gal(b1-3)GlcNAc(b1-6)GalNAc
# Method in brief: as §1
# [20] = molecular target: Fuc(a1-2)[GalNAc(a1-3)]Gal(b1-4)[Fuc(a1-3)]GlcNAc(b1-3)GalNAc
# Method in brief: as §1
# Gal(a1-3)Gal(b1-3)GlcNAc = molecular target: Gal(a1-3)Gal(b1-3)GlcNAc
# Method in brief: as §1
# [21] = molecular target: Gal(b1-3)[GlcNAc(b1-6)]GalNAc
# Method in brief: as §1
# [22] = molecular target: Gal(b1-4)GlcNAc(a1-6)Gal(b1-4)GlcNAc
# Method in brief: as §1
# [23] = molecular target: Gal(b1-4)GlcNAc(b1-2)Man(a1-3)[Man(a1-6)]Man(b1-4)GlcNAc(b1-4)GlcNAc
# Method in brief: as §1
# [24] = molecular target: Gal(b1-4)GlcNAc(b1-2)[Gal(b1-4)GlcNAc(b1-6)]Man(a1-6)[GlcNAc(b1-4)][Gal(b1-4)GlcNAc(b1-2)Man(a1-3)]Man(b1-4)GlcNAc(b1-4)GlcNAc
# Method in brief: as §1
# [25] = molecular target: Gal(b1-4)GlcNAc(b1-3)Gal(b1-3)GalNAc
# Method in brief: as §1
# [26] = molecular target: Gal(b1-4)GlcNAc(b1-3)Gal(b1-4)GlcNAc(b1-3)Gal(b1-4)GlcNAc(b1-3)Gal(b1-4)GlcNAc(b1-3)Gal(b1-4)GlcNAc(b1-2)Man(a1-3)[Gal(b1-4)GlcNAc(b1-3)Gal(b1-4)GlcNAc(b1-3)Gal(b1-4)GlcNAc(b1-3)Gal(b1-4)GlcNAc(b1-3)Gal(b1-4)GlcNAc(b1-2)Man(a1-6)]Man(b1-4)GlcNAc(b1-4)GlcNAc
# Method in brief: as §1
# [27] = molecular target: Gal(b1-4)GlcNAc(b1-3)Gal(b1-4)[Fuc(a1-3)GlcNAc(b1-6)]Gal(b1-4)Glc
# Method in brief: as §1
# [28] = molecular target: Gal(b1-4)GlcNAc(b1-3)[Gal(b1-4)GlcNAc(b1-6)]GalNAc
# Method in brief: as §1
# Gal(b1-4)GlcNAc6P = molecular target: Gal(b1-4)GlcNAc6P
# Method in brief: as §1
# Gal6S(b1-3)GlcNAc6S = molecular target: Gal6S(b1-3)GlcNAc6S
# Method in brief: as §1
# Gal6S(b1-4)GlcNAc6S = molecular target: Gal6S(b1-4)GlcNAc6S
# Method in brief: as §1
# GalNAc(b1-4)Gal(b1-4)Glc = molecular target: GalNAc(b1-4)Gal(b1-4)Glc
# Method in brief: as §1
# GalNAc3S(b1-4)GlcNAc3S = molecular target: GalNAc3S(b1-4)GlcNAc3S
# Method in brief: as §1
# [29] = molecular target: GlcNAc(b1-3)Gal(b1-4)GlcNAc(b1-3)Gal(b1-4)GlcNAc(b1-3)Gal(b1-4)GlcNAc(b1-2)Man(a1-3)[GlcNAc(b1-3)Gal(b1-4)GlcNAc(b1-3)Gal(b1-4)GlcNAc(b1-3)Gal(b1-4)GlcNAc(b1-2)Man(a1-6)]Man(b1-4)GlcNAc(b1-4)GlcNAc
# Method in brief: as §1
# [30] = molecular target: GlcNAc(b1-3)[GlcNAc(b1-6)]Gal(b1-4)GlcNAc
# Method in brief: as §1
# Neu5Ac(a2-3)Gal = molecular target: Neu5Ac(a2-3)Gal
# Method in brief: as §1
# [31] = molecular target: Neu5Ac(a2-3)Gal(b1-4)GlcNAc(b1-6)[Neu5Ac(a2-3)Gal(b1-3)]GalNAc
# Method in brief: as §1
# [32] = molecular target: Neu5Ac(a2-3)Gal(b1-4)GlcNAc6S
# Method in brief: as §1
# [33] = molecular target: Neu5Ac(a2-3)Gal6S(b1-4)GlcNAc
# Method in brief: as §1
# [34] = molecular target: Neu5Ac(a2-3)[Neu5Ac(a2-6)]GalNAc
# Method in brief: as §1
binder,measurement,setting,value
"Crocus Lectin (Crocus vernus), Q9FVA1 (protein) MAKSLVLSSLLLALLLAAPLASLADNNVLLTGDVLHTDNQLSFESAAFVMQGDCNLVLYNEAGGFQSNTHGRGVGCTLRLNNFGQLEIHSANSNTPVWVSLRNGIPVRGDYAAVLGPDQHVTIYGPAIWSTPAPNRHERGATVSNIPRVRNVLFSSQVMSDNAQLATRDYSLVMRDDCNLALTKGSKTNIVWESGTSGRGQHCFMRLGHTGLIEISDDRLNTVWRSNTVGQEGDYVLILQINGQAVVYGPAVWSTASPARGGASAAL",glycan array binding signal (z-score),[1],-0.162
same,glycan array binding signal (z-score),[2],-0.146
same,glycan array binding signal (z-score),[3],-0.159
same,glycan array binding signal (z-score),[4],-0.187
same,glycan array binding signal (z-score),Fuc(b1-3)GlcNAc,-0.163
same,glycan array binding signal (z-score),Gal(a1-3)Gal,-0.177
same,glycan array binding signal (z-score),Gal(b1-3)Gal,-0.192
same,glycan array binding signal (z-score),[5],-0.195
same,glycan array binding signal (z-score),Gal(b1-4)Glc,-0.152
same,glycan array binding signal (z-score),Gal(b1-4)Glc6S,-0.165
same,glycan array binding signal (z-score),GlcA(b1-3)Gal,-0.179
same,glycan array binding signal (z-score),[6],-0.196
same,glycan array binding signal (z-score),[7],-0.156
same,glycan array binding signal (z-score),[8],-0.187
same,glycan array binding signal (z-score),GlcNAc(b1-6)GalNAc,-0.175
same,glycan array binding signal (z-score),[9],3.76
same,glycan array binding signal (z-score),Man(a1-3)[Man(a1-6)]Man,7.87
same,glycan array binding signal (z-score),[10],7.04
same,glycan array binding signal (z-score),[11],6.62
same,glycan array binding signal (z-score),[12],-0.169
same,glycan array binding signal (z-score),[13],-0.195
"Siglec-7-SA-PE-180 (Homo sapiens), Q9Y286 (protein) MLLLLLLPLLWGRERVEGQKSNRKDYSLTMQSSVTVQEGMCVHVRCSFSYPVDSQTDSDPVHGYWFRAGNDISWKAPVATNNPAWAVQEETRDRFHLLGDPQTKNCTLSIRDARMSDAGRYFFRMEKGNIKWNYKYDQLSVNVTALTHRPNILIPGTLESGCFQNLTCSVPWACEQGTPPMISWMGTSVSPLHPSTTRSSVLTLIPQPQHHGTSLTCQVTLPGAGVTTNRTIQLNVSYPPQNLTVTVFQGEGTASTALGNSSSLSVLEGQSLRLVCAVDSNPPARLSWTWRSLTLYPSQPSNPLVLELQVHLGDEGEFTCRAQNSLGSQHVSLNLSLQQEYTGKMRPVSGVLLGAVGGAGATALVFLSFCVIFIVVRSCRKKSARPAADVGDIGMKDANTIRGSASQGNLTESWADDNPRHHGLAAHSSGEEREIQYAPLSFHKGEPQDLSGQEATNNEYSEIKIPK",glycan array binding signal (z-score),[1],-0.254
same,glycan array binding signal (z-score),[14],-0.174
same,glycan array binding signal (z-score),Fuc(a1-2)Gal(b1-4)GlcNAc,-0.302
same,glycan array binding signal (z-score),[15],-0.066
same,glycan array binding signal (z-score),[16],-0.133
same,glycan array binding signal (z-score),[17],2.66
same,glycan array binding signal (z-score),[18],-0.313
same,glycan array binding signal (z-score),[19],-0.099
same,glycan array binding signal (z-score),[20],10.7
same,glycan array binding signal (z-score),Gal(a1-3)Gal(b1-3)GlcNAc,-0.363
same,glycan array binding signal (z-score),[21],-0.225
same,glycan array binding signal (z-score),[22],-0.267
same,glycan array binding signal (z-score),[23],0.048
same,glycan array binding signal (z-score),[24],-0.412
same,glycan array binding signal (z-score),[25],-0.464
same,glycan array binding signal (z-score),[26],-0.144
same,glycan array binding signal (z-score),[27],-0.383
same,glycan array binding signal (z-score),[28],-0.453
same,glycan array binding signal (z-score),Gal(b1-4)GlcNAc6P,0.085
same,glycan array binding signal (z-score),Gal6S(b1-3)GlcNAc6S,2.28
same,glycan array binding signal (z-score),Gal6S(b1-4)GlcNAc6S,2.43
same,glycan array binding signal (z-score),GalNAc(b1-4)Gal(b1-4)Glc,0.174
same,glycan array binding signal (z-score),GalNAc3S(b1-4)GlcNAc3S,2.05
same,glycan array binding signal (z-score),[29],0.059
same,glycan array binding signal (z-score),[30],-0.346
same,glycan array binding signal (z-score),Neu5Ac(a2-3)Gal,2.25
same,glycan array binding signal (z-score),[31],-0.035
same,glycan array binding signal (z-score),[32],4.5
same,glycan array binding signal (z-score),[33],2.67
same,glycan array binding signal (z-score),[34],3.03
